According to PubChem BioAssay (NCI):
The panel holds about 83,000 compounds, 20% with a hit somewhere; the sample as a whole holds those more often.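 In brief: 96-well plates, 48 h treatment, single concentration, percent growth endpoint.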 Calls of active or inactive are those of the source. The calls were made as follows: active = growth percent below 10; inactive = the rest.

Key:
Assay in all cases: NCI-60 one-dose screen, 48 h (100 = growth as untreated, 0 = no growth, -100 = all killed)
Conditions in all cases: 10 µM unless noted
NCI-H23 lung = system: NCI-H23 lung
NCI-H226 lung = system: NCI-H226 lung
NCI-H322M lung = system: NCI-H322M lung
HOP-62 NSCLC = system: HOP-62 NSCLC
HOP-92 NSCLC = system: HOP-92 NSCLC
NCI-H522 lung = system: NCI-H522 lung
A549/ATCC NSCLC = system: A549/ATCC NSCLC
786-0 renal = system: 786-0 renal
COLO 205 colon = system: COLO 205 colon
DU-145 prostate = system: DU-145 prostate
K-562 leukemia = system: K-562 leukemia
MALME-3M melanoma = system: MALME-3M melanoma
MDA-MB-231 breast = system: MDA-MB-231 breast
RXF 393 renal = system: RXF 393 renal
SF-268 CNS = system: SF-268 CNS
SF-295 CNS = system: SF-295 CNS
SF-539 CNS = system: SF-539 CNS
UACC-257 melanoma = system: UACC-257 melanoma
M14 melanoma = system: M14 melanoma

Measured: growth

O=C1c2c(c3c4cc(F)ccc4oc3c3[nH]c4ccccc4c23)C(=O)N1O
inactive: NCI-H23 lung 23.4% | NCI-H226 lung 59.3% | NCI-H322M lung 57.7% | HOP-62 NSCLC 24.2% | HOP-92 NSCLC 48.8% | NCI-H522 lung 30.5% | A549/ATCC NSCLC 54.2% | 786-0 renal 47.6% | COLO 205 colon 57.7% | DU-145 prostate 31.8% | K-562 leukemia 26.1% | MALME-3M melanoma 28% | MDA-MB-231 breast 57.6% | RXF 393 renal 39.9% | SF-268 CNS 38.7% | SF-295 CNS 55.7% | UACC-257 melanoma 75.9% | M14 melanoma 28.6%
active: SF-539 CNS 2.46%

C1=C2CCCC3=Cc4ccccc4OC23Oc2ccccc21
inactive: NCI-H23 lung 42.3% | NCI-H226 lung 56.4% | NCI-H322M lung 50.8% | HOP-62 NSCLC 41.6% | HOP-92 NSCLC 61.4% | A549/ATCC NSCLC 32.7% | 786-0 renal 26.4% | COLO 205 colon 25.4% | DU-145 prostate 28.1% | K-562 leukemia 15.3% | MALME-3M melanoma 56.8% | MDA-MB-231 breast 43.5% | SF-268 CNS 31.6% | SF-295 CNS 11.3% | UACC-257 melanoma 40.1% | M14 melanoma 19.2%
active: NCI-H522 lung 3.9% | RXF 393 renal 9.77% | SF-539 CNS 7.81%

CN(C)C(=O)OCc1ccc2c(Cl)cc(Cl)c(O)c2n1
inactive: NCI-H23 lung 51.2% | NCI-H226 lung 68.3% | NCI-H322M lung 53.8% | HOP-62 NSCLC 27.3% | HOP-92 NSCLC 58.8% | NCI-H522 lung 65.1% | A549/ATCC NSCLC 25% | 786-0 renal 48.7% | COLO 205 colon 104% | DU-145 prostate 39.7% | K-562 leukemia 20% | MALME-3M melanoma 46% | MDA-MB-231 breast 54.6% | RXF 393 renal 67.6% | SF-268 CNS 25.8% | SF-295 CNS 34.5% | SF-539 CNS 26.1% | UACC-257 melanoma 48.5% | M14 melanoma 12.6%

C#CCOc1cccc(Nc2c(Cl)c(CCl)nc3ccc(Oc4ccccc4)cc23)c1
inactive: NCI-H23 lung 64.2% | NCI-H226 lung 72.3% | NCI-H322M lung 83.7% | HOP-62 NSCLC 93.1% | HOP-92 NSCLC 64.2% | A549/ATCC NSCLC 90.7% | 786-0 renal 17.7% | COLO 205 colon 83.2% | DU-145 prostate 43.8% | K-562 leukemia 15% | MALME-3M melanoma 68.4% | MDA-MB-231 breast 33.2% | RXF 393 renal 78.6% | SF-268 CNS 18.8% | SF-295 CNS 88.7% | SF-539 CNS 80.7% | UACC-257 melanoma 90% | M14 melanoma 47.7%
active: NCI-H522 lung -6.45%

COc1cccc(NC(=O)c2sc3nc(C)c(C(=O)c4ccccc4)cc3c2N)c1
inactive: NCI-H23 lung 101% | NCI-H226 lung 93.9% | NCI-H322M lung 84.3% | HOP-62 NSCLC 89.7% | HOP-92 NSCLC 86.9% | NCI-H522 lung 92.5% | A549/ATCC NSCLC 35.1% | 786-0 renal 89% | COLO 205 colon 107% | DU-145 prostate 99.9% | K-562 leukemia 64.4% | MALME-3M melanoma 81.5% | MDA-MB-231 breast 91.6% | RXF 393 renal 85.8% | SF-268 CNS 87.6% | SF-295 CNS 67.3% | SF-539 CNS 86.5% | UACC-257 melanoma 81.5% | M14 melanoma 80.6%

COC(=O)[C@@H](Cc1c[nH]c2ccccc12)NC[C@@H](O)CN1C(=O)/C(=C\c2cc(OC)c(OC)c(OC)c2)c2ccccc21
inactive: NCI-H23 lung 76.6% | NCI-H226 lung 58.5% | NCI-H322M lung 84.8% | HOP-62 NSCLC 64.8% | HOP-92 NSCLC 68% | NCI-H522 lung 67.4% | A549/ATCC NSCLC 67.2% | 786-0 renal 77.6% | COLO 205 colon 73.8% | DU-145 prostate 75.1% | K-562 leukemia 36% | MALME-3M melanoma 84.8% | MDA-MB-231 breast 82.5% | RXF 393 renal 72% | SF-268 CNS 70.6% | SF-295 CNS 69.4% | SF-539 CNS 93.3% | UACC-257 melanoma 62.2% | M14 melanoma 64.6%

CC(=O)c1c(/C=C/c2ccc(C)cc2)c2ccccc2[nH]c1=O
inactive: NCI-H23 lung 86.5% | NCI-H226 lung 63% | NCI-H322M lung 91.2% | HOP-62 NSCLC 89.4% | HOP-92 NSCLC 73.1% | NCI-H522 lung 84.6% | A549/ATCC NSCLC 85.4% | 786-0 renal 97.8% | COLO 205 colon 105% | DU-145 prostate 94.9% | K-562 leukemia 90.6% | MALME-3M melanoma 121% | MDA-MB-231 breast 91.7% | RXF 393 renal 104% | SF-268 CNS 75.5% | SF-295 CNS 103% | SF-539 CNS 86.2% | UACC-257 melanoma 81.1% | M14 melanoma 104%

CC(C)c1nc(N(C)S(C)(=O)=O)nc(-c2ccc(F)cc2)c1/C=C/C(=O)C[C@@H](O)CC(=O)O
inactive: NCI-H23 lung 99.8% | NCI-H226 lung 113% | NCI-H322M lung 90% | HOP-62 NSCLC 95.8% | HOP-92 NSCLC 84.2% | NCI-H522 lung 71.4% | A549/ATCC NSCLC 89.5% | 786-0 renal 106% | COLO 205 colon 112% | DU-145 prostate 102% | K-562 leukemia 90.9% | MALME-3M melanoma 109% | MDA-MB-231 breast 110% | RXF 393 renal 124% | SF-268 CNS 98.5% | SF-295 CNS 103% | SF-539 CNS 104% | UACC-257 melanoma 95.6% | M14 melanoma 102%

Oc1cccc(-c2nc(-c3n[nH]c(=S)n3-c3ccccc3)cc3c2[nH]c2ccccc23)c1
inactive: NCI-H23 lung 43.3% | NCI-H226 lung 52.6% | NCI-H322M lung 13.7% | HOP-62 NSCLC 28.4% | HOP-92 NSCLC 63.3% | A549/ATCC NSCLC 48.3% | 786-0 renal 18.4% | COLO 205 colon 68% | DU-145 prostate 27.7% | K-562 leukemia 11.1% | MALME-3M melanoma 44.4% | MDA-MB-231 breast 45.7% | SF-268 CNS 28.6% | UACC-257 melanoma 66.7% | M14 melanoma 24.6%
active: NCI-H522 lung -28.3% | RXF 393 renal -15.7% | SF-295 CNS 3.87% | SF-539 CNS -15.2%

Cn1ccnc1C(=O)/C=C/c1ccc(CC(=O)Nc2cc(F)c(F)c(F)c2)cc1
active: NCI-H23 lung 8.11% | 786-0 renal 6.02% | DU-145 prostate 3% | MDA-MB-231 breast 6.11% | RXF 393 renal -15.6% | SF-539 CNS -19.5%
inactive: NCI-H226 lung 58.1% | NCI-H322M lung 21.1% | HOP-62 NSCLC 11.8% | HOP-92 NSCLC 69.4% | NCI-H522 lung 12.3% | A549/ATCC NSCLC 28.6% | COLO 205 colon 24% | K-562 leukemia 12.6% | MALME-3M melanoma 83.2% | SF-268 CNS 15.5% | SF-295 CNS 51.5% | UACC-257 melanoma 80.2% | M14 melanoma 62.7%

Cc1c(-c2cnc3ccc(Cl)cc3c2C(=O)O)nnn1-c1ccc(Cl)cc1
inactive: NCI-H23 lung 103% | NCI-H226 lung 102% | NCI-H322M lung 93.6% | HOP-62 NSCLC 89.4% | NCI-H522 lung 89.1% | A549/ATCC NSCLC 97.1% | 786-0 renal 62.7% | COLO 205 colon 93.8% | DU-145 prostate 114% | K-562 leukemia 101% | MALME-3M melanoma 99.6% | MDA-MB-231 breast 85.8% | RXF 393 renal 122% | SF-268 CNS 111% | SF-295 CNS 97.7% | SF-539 CNS 99.6% | UACC-257 melanoma 95.9% | M14 melanoma 69.8%
